Data taken from PubChem BioAssay AID686979 (National Center for Advancing Translational Sciences (NCATS), 2013).
Several values for one entry are separate records, joined by “and”; a condition that tells them apart may be missing. Equal values may be shown once. Out of some 420,000 compounds screened, about 50,000 (12%) were called active. Another 26% or so got no clear call; they are omitted. The entries come from a sample that favours actives as a whole. Values without a mark were called inactive. Calls follow the shape of the dose curve; as a rule, active = well fitted inhibition curve with a large enough effect; inconclusive = small, poorly fitted or top-dose-only effect; inactive = flat fitted curve, though single readings scatter.

Assay: qHTS for Inhibitors of human tyrosyl-DNA phosphodiesterase 1 (TDP1): qHTS in cells in presence of CPT; also: nearly all actives have a fitted effect of over 55% in size
Details: chicken DT40 Tdp1-/-;hTDP1 cells + 20 nM CPT, ATP luminescence, 48 h; series mostly up to 46.2 µM; activity change, negative = growth inhibition: at the top concentration
From the text: Human tyrosyl-DNA phosphodiesterase 1 (TDP1) is a novel repair gene, and we propose to use it as a new target for anticancer drug development. TDP1 is not an essential protein, but under treatment with topoisomerase I poison (camptothecin: CPT), TDP1 works as a critical factor for cell survival. To directly identify novel TDP1 inhibitors active in a cellular environment, we have knocked-out the Tdp1 gene in chicken DT40 cells (Tdp1-/-) and generated a complemented counterpart cells that contains a stable transfection of the human TDP1 gene (Tdp1-/-;hTDP1 cells). For the primary screen, Tdp1-/-;hTDP1 cells will be exposed to small molecules in the presence or absence of CPT, and their growth kinetics will be evaluated after 48 hours by measuring ATP activity. […] The hit compounds will then be evaluated in the presence or absence of CPT using Tdp1-/- cells. […] In tertiary assays, biochemical gel-based assays will be used to assess whether the hit compounds specifically target TDP1. To this end, we have screened this cell line against the MLSMR in two primary screens. In one screen we add CPT and in the other we screen in the absence of CPT; this AID represents the screen where CPT was present. NIH Chemical Genomics Center [NCGC] NIH Molecular Libraries Probe Centers Network [MLPCN] MLPCN Grant: MH095538 Assay Submitter (PI): Yves Pommier, NCI
DT40-hTDP1 cells with 20 nM Camptothecin (add 20 microL of 1 mM CPT stock in 1 L of cell culture medium) were dispensed at 400 cells/5microL/well in tissue culture treated 1536-well white wall/solid bottom assay plates (Greiner Bio-One North America, NC, U.S.A.) using a Multidrop Combi 8 channel dispenser (Thermo Fisher, Waltham, MA, USA). 23 nL compounds and controls were transferred using the pin tool (Kalypsys, San Diego, CA, USA) to the assay plates. The assay plates were then incubated at 37 masculineC for a minimum 48 hr. Three microL of Cell Titer Glo solution was added to the plates and incubated at RT in dark for 30 min. Luminescence was read using ViewLux (Perkin Elmer) with 1 sec exposure slow speed, high gain and 2x binning.
% is scaled to controls: 0 for no effect and ±100 for the full control effect; potency is read from the fitted curve at half-maximal effect.

Compound	activity change, negative = growth inhibition	Potency
O=C1C(=O)N(c2ccccc2)C(c2ccccc2)C1c1ccccc1 (centres undefined)	-1.33%	
CCc1ccc(S(=O)(=O)NCC(O)COc2ccc(OC)cc2)cc1 (centres undefined)	-10%	
CN(CC(=O)Nc1ccccc1F)S(=O)(=O)c1ccc2c(c1)c(=O)n(C)c(=O)n2C	-15.7%	
CCC1CCCCN1C(=O)CSc1nc2c(c(=O)n(C)c(=O)n2C)n1C (centres undefined)	-19.2%	
COc1ccc(CNC(=O)CC2Oc3ccc(C)cc3NC2=O)cc1 (centres undefined)	-7.07%	
CCCC(=O)Nc1nc2ccc(NC(=O)c3cccnc3)cc2s1		9.2 µM (active)
O=C(NCCC1CCCCN1S(=O)(=O)c1ccc(F)cc1)C(=O)NC1CC1 (centres undefined)	0.311%	
CCOc1ccc(CCNC(=O)COC(=O)c2ccc(F)c(S(=O)(=O)N3CCOCC3)c2)cc1OCC	7.66%	
COc1ccc(C(=O)NC(=S)Nc2ccccc2N2CCN(S(C)(=O)=O)CC2)cc1OC		12.6 µM (active)
CCOC(=O)N1CCN(C(=O)CNC(=O)Cc2ccc(Cl)cc2)CC1	-8.62%	
CC(C)CCN(C(=O)c1csnn1)C(C(=O)NC1CCCC1)c1ccccc1 (centres undefined)	-9.08%	
Cn1c(CCNS(=O)(=O)c2ccc(F)cc2)nnc1SCc1cccnc1	6.59%	
CCOc1ccc(S(=O)(=O)N2CCC(c3ccccc3)CC2)cc1C(=O)O	3%	
Cc1ccc(S(=O)(=O)N(CC(O)CN2CCCCC2)c2cccc([N+](=O)[O-])c2)cc1 (centres undefined)	3.37%	
Cc1cccc(N=Nc2c(C)[nH]n(-c3ccccc3)c2=O)c1	2.08%	
O=C(O)Cc1sc(-c2ccccc2)nc1-c1cccs1	-3.68%	
COc1ccc(/C=C2\N=C3CCCN3C2=O)cc1	-10.1%	
CSc1ncnc2sc(C)c(C)c12	-14.5%	
COc1ccc(Oc2cn[nH]c2-c2ccc(OC)cc2O)cc1		25.9 µM (active)
O=C(/C=C/c1ccc(Cl)cc1)Nc1ccc(S(=O)(=O)Nc2ncccn2)cc1	-4.33%	
CCOc1ccc(C(C)NC(=O)CN2C(=O)NC3(CCCCC3)C2=O)cc1OCC (centres undefined)	-1.96%	
Cc1cc2ccccc2n1CCNC(=O)c1ccc(F)cc1		14.6 µM (active)
Cc1ccc(S(=O)(=O)N[C@H]2CCC[C@@H]2O)cc1	23.7%	
C=CCn1c(SCC(N)=O)nnc1-c1cc2c(s1)CCC(CC)C2 (centres undefined)	-13.6%	
COc1ccc(CCNc2nc(-c3ccc(Cl)cc3)cc(C(F)(F)F)n2)cc1OC		23.1 µM (active)
Cc1cc(OCc2cc(C(=O)NCc3cc(C(C)C)no3)no2)cc(C)c1Cl		inactive

Compound	activity change, negative = growth inhibition	Potency
C=CCOc1ccc(/C=C/C(=O)OCC(=O)NC2CCCCCC2)cc1	-3.73%	
CCN1C(=O)N[C@@H](c2ccccc2)C(C(=O)OC)=C1C	-10.8%	
C/C(=N\Nc1ccc(S(N)(=O)=O)cc1[N+](=O)[O-])c1cccs1	-4.25%	
CCOC(=O)c1sc(NC(=O)CSc2n[nH]c(CC)n2)nc1C	-18%	
CC(C)Oc1ccc(CN2CCC(n3nccc3NC(=O)c3cccnc3)CC2)cc1	-19.1%	
COc1ccc(CCNc2ncnc3sc(C(=O)N4CCCC4)c(C)c23)cc1OC	3.59% [at 9.04 µM]	
C/C(=N\NC(=S)NC(C)C)c1ccc(C(C)(C)C)cc1		23.1 µM (active)
C#CCCCc1nc2ccccc2c(=O)n1N	19.6%	
Cc1ccc(N(C(=O)CNC(=O)c2ccco2)C(C(=O)NC2CCCC2)c2ccncc2)cc1 (centres undefined)	3.72%	
Cc1ccccc1CNC(=O)C(=O)NCC(c1cccs1)S(=O)(=O)c1cccs1 (centres undefined)		13 µM (active)
Cc1ccc2[nH]c(C)c(CCNC(=O)NC3CCCCC3)c2c1	-20.3%	
Cc1ccc(S(=O)(=O)CCC(=O)OCC(=O)N(C)C2CCS(=O)(=O)C2)cc1 (centres undefined)	-1.21%	
COc1ccc(N(CC(=O)N2CCCCCC2)S(=O)(=O)c2ccccc2)cc1	0.579%	
CC(=O)Nc1ccc(N2C(=O)C3C4C=CC(CC4)C3C2=O)cc1 (centres undefined)	-1.89%	
COc1ccc2oc(C)c(NC(C)=O)c2c1	3.05%	
CS(=O)(=O)Nc1cccc(C2=NN(S(=O)(=O)c3ccccc3)C(c3cccs3)C2)c1 (centres undefined)	-5.61%	
CC(=O)c1c(C)n(S(=O)(=O)c2ccc(Cl)cc2)c2ccc(NS(=O)(=O)c3ccc(Cl)cc3)cc12		10.3 µM (active)
CN(CC(=O)O)S(=O)(=O)c1ccc2oc3ccccc3c2c1	6.87%	
COc1ccc(C(C#N)Nc2ccc(C)cc2)cc1 (centres undefined)	-0.292%	
Cc1ccc(CCN2CC(C(=O)NCCc3ccccc3)CC2=O)cc1 (centres undefined)	-10.1%	
COc1ccc(-c2nc(N)sc2C2(O)C(=O)Nc3c(Br)cc(F)cc32)cc1OC (centres undefined)	0.824%	
O=C(NCCc1ccc(Cl)cc1)C1CCCN1C(=O)NCc1ccccc1 (centres undefined)	-19.2%	
COCCN(C(=O)COC(=O)Cc1cccc(OC)c1)c1c(N)n(Cc2ccccc2)c(=O)[nH]c1=O	0.869%	
CO/N=C(\C(=O)N[C@@H]1C(=O)N2C(C(=O)O)=C(C[N+]3(C)CCCC3)CS[C@H]12)c1csc(N)n1	-6.89%	
CN(Cc1nc(-c2cnccn2)no1)Cc1n[nH]c2c1CCCCC2	-17.5%	
COc1ccc(C(=O)Nc2onc3c2CCCC3)cc1	-28.1%	

Compound	activity change, negative = growth inhibition	Potency
Cc1ccc(C)c(S(=O)(=O)N2CCCOC2CNC(=O)C(=O)NC2CCCCC2)c1 (centres undefined)	5.54%	
CCOC(=O)c1c(C)[nH]c2c1-c1ccccc1C(=O)C2=O		0.517 µM (active)
C=CCCC(=O)N1C[C@H]2CON(C)[C@H]2C[C@H]1c1cccc(Nc2ccccc2)c1	-9.96%	
CCCN(CCC)C(=S)Nc1cc(C(=O)OC)ccc1C(=O)OC		18.4 µM (active)
NNC(=O)C1CCCn2c1nc1sc3c(c1c2=O)CCCC3 (centres undefined)	8.97%	
O=C(NCCc1ccccc1)c1cnc2sc(N3CCCC3)nn2c1=O		16.4 µM (active)
O=C(c1ccc(Oc2ccc(Cl)cc2)c([N+](=O)[O-])c1)N1CCCC1		13 µM (active)
Cc1nc2cccnc2nc1C	10.8%	
COc1ccc(OC)c(NC(=O)c2cccc(S(=O)(=O)N3CCN(C(C)=O)CC3)c2)c1	4.49%	
Oc1cc2c(cc1O)CN(C(=S)NCCc1ccc(Cl)cc1)CCC2		13.3 µM (active) and 7.08 µM (active)
O=C(COc1ccccc1F)Nc1nc(-c2ccccn2)cs1		5.17 µM (active)
Cc1ccnc(Nc2nc3ccccc3s2)n1	-17.4%	
S=C(Nc1cccc(Br)c1)N1CCn2cccc2C1c1cccnc1 (centres undefined)	-26.3%	
O=C(CNS(=O)(=O)c1cccc(C(F)(F)F)c1)Nc1ccccc1F	-25%	
Cc1cccc(C)c1NC(=O)CN(C)C(=O)CCC(=O)c1ccccc1	-17.9%	
COc1cc(C(C(=O)NC2CCCC2)N(C(=O)c2ccco2)c2ccccc2C(C)=O)cc(OC)c1OC (centres undefined)	-1.96%	
COc1ccc(S(=O)(=O)Nc2ccc(O)c(Sc3nc4ccccc4s3)c2)cc1	-15.5%	
CN(Cc1ccccc1)C(=O)CCc1ccccc1	-7.13%	
O=C(NCc1ccccc1Cl)C1CCCN1S(=O)(=O)c1ccc(F)cc1 (centres undefined)	-27.9%	
CCCC[C@@H]1CN=C(N)N1CCc1cc(C(F)(F)F)cc(C(F)(F)F)c1		3.66 µM (active)
Cc1cccc(OCC(=O)NCCCNC(=O)c2ccccn2)c1	12.5%	
COc1ccc(C(=O)Nc2ccc(CN3CCOCC3)cc2)cc1	-20.4%	
COc1ccc(S(=O)(=O)Nc2cc(C)on2)cc1NC(C)=O	22.5%	
CCOC(=O)C1=C(O)CSC1=Nc1cccc(Cl)c1	0.891%	
COCCn1c(=S)[nH]c2cc(C(=O)NCCc3ccc(OC)c(OC)c3)ccc2c1=O	-21.7%	
Cc1cc(OCC(=O)NCC(O)c2ccccc2)c2c(C)c(C)c(=O)oc2c1 (centres undefined)	-26.3%	

Compound	activity change, negative = growth inhibition	Potency
COc1cc(OC)cc(-c2nc3nc(C)c(CCC(=O)Nc4ccc(C)cc4)c(C)n3n2)c1	-9.57%	
Cc1cc(C)c(S(=O)(=O)N2CCC(C(=O)OCc3c(C)noc3C)CC2)c(C)c1	3.58%	
CC(C)CC(NS(=O)(=O)c1ccc2c(c1)oc(=O)n2C)C(=O)NCc1ccccc1Cl (centres undefined)	8.64%	
CCc1nn(CC(=O)N2CCN(c3cc(C)ccc3C)CC2)c(=O)c2cc3occc3n12	-24.8%	
COc1cccc(C(=O)NNC(=O)/C=C/c2ccccc2)c1	-5.33%	
O=C(CC1C(=O)NCCN1Cc1ccc(-c2ccccc2)cc1)NCC1CCOCC1 (centres undefined)		inactive
CC(C)NC(=O)N1CC[C@@]2(CCCN(C(=O)c3ccco3)C2)C1	0.86%	
CC1CCCCC1NC(=O)COc1ccc(C#N)cc1 (centres undefined)	-13.3%	
O=C(CNS(=O)(=O)c1ccc(Br)s1)N1CCN(C(=O)c2ccco2)CC1	-4.9%	
COc1cc2c(cc1OC)C(c1ccccc1Br)NC(=O)C2 (centres undefined)	-11.7%	
Cc1c(NC(=S)NCc2ccc(F)cc2)cccc1[N+](=O)[O-]		20.6 µM (active)
CCC(=O)N1c2ccc(S(=O)(=O)CCC(=O)N3CCN(c4ccccc4)CC3)cc2CC1C (centres undefined)	-22.3%	
O=c1cc(-c2ccccc2)n2c(SCc3ccccc3)nnc2[nH]1	10%	
CCn1c(SCc2ccccc2)nc2cc(OC)c(OC)cc2c1=O	-16%	
CN(CC(=O)Nc1ccc(OC(F)(F)F)cc1)C(=O)C1CCC1	-22.9%	
CS(=O)(=O)c1ccc(C(=O)NNC(=O)c2cccs2)cc1	-1.13%	
CCCC(C)NC(=O)C1CCN(C(=O)C2CC(=O)N(c3ccc(C)cc3)C2)CC1 (centres undefined)	-3.56%	
CC(C)CN(C(=O)CN1CCN(S(=O)(=O)c2ccccc2)CC1)c1c(N)n(CC(C)C)c(=O)[nH]c1=O	3.61%	
CCc1noc(C)c1C(=O)OCC(=O)c1ccc(NC(=O)CC(C)C)cc1		20.6 µM (active)
Cn1c(=O)c2c(nc(OCc3cccnc3)n2Cc2ccccc2)n(C)c1=O		11.6 µM (active)
Cc1oc2c(c1C(=O)Nc1ccc(F)c(F)c1)C1=NCCN1C=N2	-15%	
Cc1cccc(N2CCN(c3c(CN4CCCC4)c(=O)oc4ccccc34)CC2)c1C	-24.3%	
C/C=C(\C)C(=O)OC1C(OC(=O)C2(C)OC2C)c2cc3ccc(=O)oc3cc2OC1(C)C (centres undefined)	14.7% [at 9.04 µM]	
O=S(=O)(c1ccc(F)cc1)N1CCN=C1SCc1cccc(F)c1	-27.5%	
Cc1ccc(N2CC(NC(=O)Cc3cccs3)CC2=O)cc1 (centres undefined)	-2.46%	
COc1ccc(S(=O)(=O)N(CC(=O)N/N=C/c2ccc(C(=O)O)cc2)Cc2ccccc2)cc1OC	-0.989%	
